The text below walks through data of PubChem BioAssay (NCI).

Several values for one entry are separate records, joined by “and”; a condition that tells them apart may be missing. Equal entries are not always repeated. This is part of a sample that, as a whole, favours compounds with a hit. Of some 83,000 tested, about 20% had one in any assay.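 Step 1: grow cells in 96-well plates. Step 2: add test compound at a single concentration. Step 3: incubate 48 h. Step 4: record percent growth.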 Values without a mark were called inactive. Activity calls are given as the source filed them. Rule for the calls: active = growth percent below 10; inactive = the rest.

Some test systems named below: SK-MEL-2 melanoma; EKVX NSCLC; SN12C renal; UO-31 renal; TK-10 renal; ACHN renal; CAKI-1 renal; A498 renal; CCRF-CEM leukemia; MOLT-4 leukemia.
Experiment in all cases: NCI-60 one-dose screen, 48 h (100 = growth as untreated, 0 = no growth, -100 = all killed)
What all share (details): 10 µM unless noted

On to `FC(F)(F)c1cc2c(Cl)ncnc2n1CCC1CCOCC1`, for which the growth in the test on SK-MEL-2 melanoma is -91.2% (active); in the test on EKVX NSCLC it was 77%; with SN12C renal, 40.7%; in the test with UO-31 renal, -92.9% (active); in the test with TK-10 renal, 98.3%; in the test on ACHN renal it was -44.2% (active). Moreover, the growth in the test with CAKI-1 renal was 80.3%; in the test with A498 renal it was 97.8%; in the test on CCRF-CEM leukemia it was -14.5% (active); in the test with MOLT-4 leukemia, -38.4% (active).
Turning to `COc1cc(NC(=O)C(C)C)ccc1C(=O)NC(=S)Nc1ccc(S(N)(=O)=O)cc1`, the growth is 97.4% in the test on SK-MEL-2 melanoma; 102% with EKVX NSCLC; 100% in the test with SN12C renal; 89.7% in the test with UO-31 renal; 94.6% in the test on TK-10 renal; 103% with ACHN renal. In addition, the growth is 96.7% with CAKI-1 renal, 150% with A498 renal, 97.5% in the test with CCRF-CEM leukemia and 118% in the test with MOLT-4 leukemia.
Take `N#Cc1ccc(C(=O)NNC(=O)CSc2nc3sc4c(c3c(=O)n2-c2ccc(Cl)cc2)CCCC4)cc1`: the growth with SK-MEL-2 melanoma is 94.2%; in the test on EKVX NSCLC it was 54.3%; in the test with SN12C renal it was 41.7%; in the test on UO-31 renal, 42.7%; in the test with TK-10 renal, 115%; in the test on ACHN renal it was 71.2%. Besides, the growth was 53.1% in the test with CAKI-1 renal, 89.2% with A498 renal, 48.9% with CCRF-CEM leukemia and 46.3% with MOLT-4 leukemia.
Consider `CCOC(=O)/C(F)=C/C1CC1CCc1ccc(OCC)cc1` (stereo not given), for which the growth with SK-MEL-2 melanoma is 102%; in the test with EKVX NSCLC, 47.7%; in the test with SN12C renal it was 44.9%; in the test with UO-31 renal, 73.8%; with TK-10 renal, 98.2%; in the test on ACHN renal, 75.1%. For the same molecule, the growth in the test on CAKI-1 renal was 86.1%; with A498 renal, 102%; with CCRF-CEM leukemia it was 106%; with MOLT-4 leukemia it was 98.4%.
Take `NC1(c2ccc(-c3ccc4ncnc(NCc5ccccc5)c4c3)cn2)COC1`: the growth was 112% and 113% with SK-MEL-2 melanoma; 111% and 100% in the test on EKVX NSCLC; 105% and 101% in the test on SN12C renal; 99.8% and 85.4% in the test with UO-31 renal; 108% with TK-10 renal; 102% and 109% in the test on ACHN renal. In addition, the growth is 94.8% and 103% in the test on CAKI-1 renal; 118% and 134% in the test with A498 renal; 106% and 102% in the test with CCRF-CEM leukemia; 112% and 101% with MOLT-4 leukemia.
For `O=c1c(-c2nc(-c3ccccc3)c(-c3ccccc3)[nH]2)coc2ccc(F)cc12`, the growth with SK-MEL-2 melanoma is 62.9%; in the test with EKVX NSCLC, 25.7%; with SN12C renal, 68.9%; in the test with UO-31 renal, 40.4%; with TK-10 renal it was 94.3%; in the test with ACHN renal, 51%. Also, the growth with CAKI-1 renal is 64.9%; in the test with A498 renal, 109%; in the test on CCRF-CEM leukemia it was 49%; in the test with MOLT-4 leukemia, 23.6%.
`CN1CCN(C(=O)Oc2cc3c(c4ccccc24)[C@H](CCl)CN3C(=O)c2cc3cc(OCCCN4CCC4)ccc3[nH]2)[C@@H]2CSSC[C@H]21`: the growth was -83.7% (active) in the test on SK-MEL-2 melanoma; -50.6% (active) with EKVX NSCLC; -75.8% (active) in the test on SN12C renal; -0.968% (active) with UO-31 renal; 11.7% with TK-10 renal; -22.8% (active) with ACHN renal. Also, the growth in the test with CAKI-1 renal was 1.34% (active); with A498 renal, -18.7% (active); in the test with CCRF-CEM leukemia, -28% (active); in the test on MOLT-4 leukemia it was -9.2% (active).
As for `N#Cc1cc(-c2ccc3ncnc(N4CCc5cc(F)c(Cl)cc54)c3c2)cnc1N`, the growth with SK-MEL-2 melanoma was 52%; in the test with EKVX NSCLC it was 24.6%; in the test with SN12C renal it was 26.8%; with UO-31 renal, 19.4%; in the test on TK-10 renal, 29.9%; in the test on ACHN renal, 26.6%. Further, the growth is 19.8% in the test with CAKI-1 renal, -0.0443% (active) in the test on A498 renal, 45.1% with CCRF-CEM leukemia and 7.69% (active) in the test on MOLT-4 leukemia.
Consider `CN(C)c1nc(NCCNS(=O)(=O)c2ccc(C(=O)/C=C/c3ccc(C(F)(F)F)cc3)cc2)nc(N2CCOCC2)n1`, for which the growth in the test on SK-MEL-2 melanoma was 74.8%; in the test with EKVX NSCLC, 37.1%; in the test on SN12C renal, 39.9%; with UO-31 renal it was -61.9% (active); in the test on TK-10 renal, 70.4%; in the test on ACHN renal, -33.2% (active). For the same molecule, the growth with CAKI-1 renal is -32.7% (active); in the test on A498 renal it was 72.5%; with CCRF-CEM leukemia, -29% (active); in the test on MOLT-4 leukemia, -19.1% (active).
Regarding `CCC1(OC(=O)c2ccccc2SSCCOC(=O)CCCCC2SCC3NC(=O)NC32)C(=O)OCc2c1cc1n(c2=O)Cc2cc3ccccc3nc2-1` (stereo not given), the growth in the test with SK-MEL-2 melanoma was 103%; in the test on EKVX NSCLC, 52.1%; in the test on SN12C renal it was 32.3%; with UO-31 renal, 38.4%; in the test on TK-10 renal it was 94.8%; in the test with ACHN renal, 20.3%. In addition, the growth was 10.5% in the test with CAKI-1 renal, 104% in the test with A498 renal, 9.01% (active) in the test on CCRF-CEM leukemia and 21.8% in the test with MOLT-4 leukemia.
Consider `COc1cc2cc(C(=O)N3C[C@@H](CCl)c4c3cc(OC(=O)N(CCC(=O)N3CCN(C)CC3)C3CCCCC3)c3ccccc43)[nH]c2c(OC)c1OC`, for which the growth in the test with SK-MEL-2 melanoma was -82.4% (active); with EKVX NSCLC, -78.8% (active); with SN12C renal, -82.8% (active); in the test on UO-31 renal it was -73.2% (active); with TK-10 renal it was -71.3% (active); in the test on ACHN renal it was -84.6% (active). In addition, the growth is -79.1% (active) in the test on CAKI-1 renal, -19.9% (active) in the test with A498 renal, -34.3% (active) with CCRF-CEM leukemia and -19.8% (active) with MOLT-4 leukemia.
With `COc1ccc2c(c1)C(Sc1ccc(Br)cc1)c1c(nc(N)c(C#N)c1N)O2` (stereo not given), the growth with SK-MEL-2 melanoma is 94.3%; in the test on EKVX NSCLC, 67%; with SN12C renal, 77.1%; with UO-31 renal, 43.7%; in the test on TK-10 renal, 108%; in the test on ACHN renal, 79.7%. Besides, the growth in the test on CAKI-1 renal was 80.3%; with A498 renal it was 103%; in the test with CCRF-CEM leukemia it was 9.55% (active); in the test with MOLT-4 leukemia it was 55%.
